From PubChem BioAssay (NCI)
The panel holds about 83,000 compounds, 20% with a hit somewhere; the sample as a whole holds those more often.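 Method: cells in 96-well plates; compound added at one concentration; 48 h incubation; percent growth measured; values under 10 scored active.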 Unmarked numbers belong to inactive results. Calls of active or inactive are those of the source.

Experiments:
Test in all cases: NCI-60 one-dose screen, 48 h (100 = growth as untreated, 0 = no growth, -100 = all killed)
Conditions in all cases: 10 µM unless noted
SR leukemia = system: SR leukemia
RPMI-8226 leukemia = system: RPMI-8226 leukemia
OVCAR-8 ovarian = system: OVCAR-8 ovarian
OVCAR-5 ovarian = system: OVCAR-5 ovarian
OVCAR-4 ovarian = system: OVCAR-4 ovarian
SK-OV-3 ovarian = system: SK-OV-3 ovarian
OVCAR-3 ovarian = system: OVCAR-3 ovarian
HS 578T breast = system: HS 578T breast
NCI/ADR-RES ovarian = system: NCI/ADR-RES ovarian
IGROV1 ovarian = system: IGROV1 ovarian

| Structure (SMILES) | growth (SR leukemia) | growth (RPMI-8226 leukemia) | growth (OVCAR-8 ovarian) | growth (OVCAR-5 ovarian) | growth (OVCAR-4 ovarian) | growth (SK-OV-3 ovarian) | growth (OVCAR-3 ovarian) | growth (HS 578T breast) | growth (NCI/ADR-RES ovarian) | growth (IGROV1 ovarian) |
| --- | --- | --- | --- | --- | --- | --- | --- | --- | --- | --- |
| COc1ccc(-c2cn(-c3cccc(C(=O)/C=C/c4cc(OC)c(OC)c(OC)c4)c3)c(=O)[nH]2)cc1OC | 6.01% (active) | 6.95% (active) | 64.9% | 93.6% | 85.7% | 82.7% | 98.2% | 87.9% | 90.7% |  |
| Cc1ccc(-c2nc(C(Cl)Cl)n3nc(-c4ccccc4)cc3n2)cc1 | 87.6% | 2.55% (active) | 35.3% | 120% | 48% |  | -83.7% (active) | 31.5% | 18.8% | 56.4% |
| Cc1ccc(-c2cc3nc(C(Cl)Cl)nc(-c4cccnc4)n3n2)cc1 | 14.6% | 16.5% | 22.7% | 24.2% | 9.57% (active) |  | -40.7% (active) | 28.3% | -3.44% (active) | 33.6% |
| N=C(N)c1ccc(-c2ccc(-c3ccc(-c4cccs4)s3)s2)cc1 | 81.6% | 61% | 101% | 97.8% | 90.7% |  | 94.7% | 99.3% | 98.6% | 96.2% |
| Clc1cc(Cl)cc(-c2ccc(-c3ccc(/C=N/NC4=NCCN4)cc3)s2)c1 | 8.3% (active) | 9.95% (active) | 85% | 95.2% | 81% |  | 14.2% | 82.1% | 45.6% | 43.3% |
| COc1ccc(Nc2nc(N)nc3c2CCN(Cc2ccc(OC)cc2OC)C3=O)cc1 | 60.2% | 41.9% | 82.6% | 72.5% | 91.2% | 90.5% | 88% | 82.7% | 93.4% |  |
| N=C(N)c1ccc(-c2cc(Cl)cc(Cl)c2)cn1 | 55% | 82.8% | 99.2% | 89.4% | 97.1% |  | 97.4% | 87.2% | 94.2% | 89.1% |
| Cn1ncc2c(Sc3ccc(Cl)cc3)ncnc21 | 53.6% | 48.5% | 101% | 109% | 95.7% | 94.2% |  |  | 103% | 87.4% |
| C=C1CCC2C3(C)COC(c4ccc(N(C)C)cc4)OC3CCC2(C)C1C/C=C1/C(=O)OCC1O (configuration not stated) | 21.9% | -52.9% (active) | 47.5% | 96.3% | 68.3% | 84% |  |  | 65.1% | 39.3% |
| COc1ccc2c(c1)[nH]c(=O)c1c3cc(C)c(C)cc3cn21 | 31.9% | -32.2% (active) | -27.5% (active) | 28.8% | 42.4% | 43.3% |  |  | 8.27% (active) | -21.7% (active) |
| NC(N)=N/N=C/c1ccc(-c2ccc(-c3cc(Cl)cc(Cl)c3)s2)cc1 | 2.59% (active) | -9.01% (active) | 33.1% | 90.5% | 38.6% |  | -81.5% (active) | 80.8% | -19.2% (active) | -16.7% (active) |
| COc1ccc2c(c1)[nH]c(=O)c1c3cc(OC)ccc3cn21 | 20.4% | -63.2% (active) | 4.9% (active) | 25.9% | 46.1% | 42.4% |  |  | 21.5% | 16.8% |
| COc1ccc2c(c1)[nH]c(=O)c1c3cccc(F)c3cn21 | 39.9% | -49.8% (active) | 27.4% | 47.9% | 47.8% | 42.3% |  |  | 15.8% | 6.16% (active) |
| CCO/C=N/C1=C(C#N)C(c2ccc(Cl)cc2)c2c(c3ccc(C)cc3[nH]c2=O)O1 (configuration not stated) | 86.7% | 30.2% | 89.7% | 83.1% |  | 85.7% | 103% | 48.8% | 96.1% | 68.4% |
| COc1ccc2[nH]c(C(=O)OCc3ccc4c(Cl)cc(Cl)c(O)c4n3)cc2c1 | -12.5% (active) | -34.6% (active) | -31.2% (active) | -71.8% (active) |  | 68.8% | -90% (active) | -16.1% (active) | -58.9% (active) | -92.4% (active) |
| O=C1NC(=C(Cl)Cl)/C(=N/S(=O)(=O)N2CCC(C3(C(F)(F)F)N=N3)CC2)N1 | 13.3% | 23.9% | 96.2% | 105% | 98.1% |  | 40% | 95.8% | 106% | 43.5% |
| COc1ccc(CN2CCc3c(Sc4ccccc4)nc(N)nc3C2=O)c(OC)c1 | 43.3% | -6.07% (active) | 44.8% | 82.3% | 44.3% | 82.2% | 57.1% | 74.3% | 49.7% |  |
| Cc1ccc2nc(-c3cc4c([nH]c5ccccc54)c(-c4ccc(F)c(F)c4)n3)[nH]c2c1 | -18.8% (active) | 47.4% | 78.3% | 113% | 69% | 109% | 96.7% | 108% | 83% |  |
| CCN(CC)CCC(CNc1ccnc2cc(Cl)ccc12)c1ccccc1 (configuration not stated) | 20.5% | 59.3% | 61.2% | 87.9% |  | 85.6% | 79.9% | 46.8% | 83.2% | 80.2% |
| COc1ccc2[nH]c(=O)c3c4ccccc4cn3c2c1 | -27.2% (active) | -59.6% (active) | 24.4% | 31.4% | 49.1% | 32.8% |  |  | 24.8% | 16.8% |
| COc1ccc(C(=O)n2nc(/C=C/c3ccc(O)c(OC)c3)cc2/C=C/c2ccc(O)c(OC)c2)cc1 | -9.23% (active) | -27.3% (active) | -5.24% (active) | -18.8% (active) | -7.85% (active) |  | 1.05% (active) | 0.538% (active) | 26% | 12.8% |
| COc1ccc2cc(-c3ccc(-c4ccc(C(=N)N)cc4)s3)ccc2c1 | 30.4% | 91% | 101% | 103% | 97.3% |  | -15.4% (active) | 105% | 106% | 69.6% |
| Cc1[nH]c2ccc(F)cc2c1CCNC(=O)C1CCN(C(=O)c2ccccc2)CC1 | 97.3% [25 µM] | 10% [25 µM] | 93.3% [25 µM] | 95.1% [25 µM] | 78.6% [25 µM] |  | 98.2% [25 µM] | 87.7% [25 µM] | 95.5% [25 µM] | 82.5% [25 µM] |
| COC(=O)c1cc2cc(-c3ccc(OC)cc3)cnc2[nH]1 | 10.7% | -5.41% (active) | 8.62% (active) | 44.9% | 30.2% | 1.35% (active) | -55.7% (active) | 33.8% | -35.6% (active) |  |
| ClC(Cl)c1nc(-c2cccnc2)n2nc(-c3ccccc3)cc2n1 | 13.4% | 33.2% | 27.7% | 7.66% (active) | 9.31% (active) |  | -47.5% (active) | 51.6% | -11.2% (active) | 13.9% |
| COc1cc2c(cc1O)CCN1C[C@@H](CC(C)C)[C@@H](O)C[C@@H]21 | 103% | 92.5% | 101% | 94.3% | 98.6% | 107% | 108% | 114% | 98.2% |  |
| COc1ccc(-c2ccc(-c3ccc(C(=N)N)s3)s2)cc1Cl | -16.5% (active) | -39.7% (active) | -23.3% (active) | 68.4% | 72.5% |  | -90.6% (active) | 87% | 27.8% | 5.34% (active) |
